Tb PYK inh: inhibitors of Trypanosoma brucei pyruvate kinase; TbPYK enzyme, Kinase-Glo Plus ATP luminescence, 45 min; 410,000 tested, 0.12% active; Q57TT1; Potency, µM (doses to about 76.8 µM), hits mostly inhibitors; further: nearly all actives have a fitted effect of over 50% in size
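Activity of T. brucei pyruvate kinase was followed by Kinase-Glo Plus luminescence after the enzyme reacted 45 min at room temperature with 130 uM ADP (final) and substrate. Test compounds were added before ADP at multiple concentrations.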
RE007 growth inh: less growth of the S. pombe RE007 Vpr strain; S. pombe RE007 Vpr strain, BacTiter-Glo ATP luminescence, 24 h; AID 651644; 360,000 tested, 0.21% active; Potency, µM (highest dose often 92.2 µM), hits mostly inhibitors; active means well fitted falling curve with a large enough effect; inconclusive means small, poorly fitted or top-dose-only effect; inactive means no such curve, though single readings can be large or run the other way; further: nearly all actives have a fitted effect of over 50% in size
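Fission yeast strain RE007, carrying one chromosomally integrated HIV-1 vpr copy, was seeded at OD 0.01 in PMG+AL medium with 23 nL pinned compound. After 24 h at 30 °C and 99% humidity, viability was read by BacTiter-Glo luminescence.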
Giardia FBPA inh: inhibitors of Giardia lamblia fructose-1,6-bisphosphate aldolase | Potency, µM (doses to about 59.6 µM), hits mostly inhibitors | A8B2U2 | 290,000 tested, 0.71% active | purified Giardia FBPA; further: nearly all actives have a fitted effect of over 55% in size
Target sequence (A8B2U2 whole entry, looked up): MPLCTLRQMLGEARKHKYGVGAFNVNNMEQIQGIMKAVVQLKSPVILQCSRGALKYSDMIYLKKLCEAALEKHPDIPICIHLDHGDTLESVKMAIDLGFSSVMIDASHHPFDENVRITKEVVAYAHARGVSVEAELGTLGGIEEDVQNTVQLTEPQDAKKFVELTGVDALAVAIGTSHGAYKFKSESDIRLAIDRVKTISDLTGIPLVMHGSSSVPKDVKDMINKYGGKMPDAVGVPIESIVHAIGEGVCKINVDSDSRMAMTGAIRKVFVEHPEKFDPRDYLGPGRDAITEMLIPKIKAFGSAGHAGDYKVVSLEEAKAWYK
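Giardia FBPA (40 nM reagent) was preincubated 10 min at RT with compound (up to 57.5 uM final), then substrate plus GAPDH/TPI/NAD/arsenate coupling system with diaphorase/resazurin was added; resorufin fluorescence (525/598 nm) was read after 20 min.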
LmPK inhibitor: LmPK (Leishmania mexicana) enzyme inhibition; Q27686; purified LmPK, Kinase-Glo ATP luminescence, 1 h; Potency, µM (doses to about 57.5 µM), hits mostly inhibitors; 290,000 tested, 0.37% active
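Pyruvate kinase activity monitored as ATP production (luciferase luminescence). Conditions: 0.1 nM enzyme, 0.5 mM PEP, 0.1 mM ADP, 1 h, RT; normalized against uninhibited and no-enzyme wells.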
Sm TGR block: S. mansoni TGR enzyme inhibition; Q962Y6; purified TGR, DTNB reduction, TNB absorbance 405 nm; Potency, µM (highest dose often 114 µM), actives largely listed as inhibitors; 360,000 tested, 3% active; AID 485364; further: nearly all actives have a fitted effect of over 60% in size
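TGR 20 nM + NADPH 100 uM (dispensed conc.), cpd preinc 15 min RT; start with NADPH (500 uM addition) then DTNB (15 mM addition). Kinetic TNB absorbance, 405 nm filter. Four-parameter Hill fit across titration.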
NS1 inh: influenza NS1 inhibition; 270,000 tested, 0.4% active; Potency, µM (highest dose often 46.1 µM); AID 2326; calls by dose curve; further: actives are rising curves; nearly all actives have a fitted effect of over 50% in size
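In this qHTS, NS1 from influenza A is expressed in budding yeast, where it slows growth. Cells are switched from glucose to 2% galactose medium (pH 6.0, -URA), treated with compound, and growth recovery is read at OD600.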
A number is an active result; [ ] = remark or other dose. Sampled rows, rich in hits. Any-hit rate of the full collection: about 3.5%. Unless noted, the call rests on the fitted dose curve; in most records, active means well fitted curve in the direction sought with a large enough effect; inconclusive means small, poorly fitted or top-dose-only effect, or another doubt; inactive means no such curve, though single readings can be large; an effect the other way counts as inactive or inconclusive.

What do the screens show for `O=C(Nc1ccc(-c2nc3ccccc3o2)cc1)C1CCCO1` (stereo not drawn)?
Tb PYK inh: inactive; RE007 growth inh: inconclusive; Giardia FBPA inh: inactive; LmPK inhibitor: 16µM; Sm TGR block: inactive; NS1 inh: inactive

Results for COc1cc(C=O)c([N+](=O)[O-])cc1OC ?
Giardia FBPA inh: 5µM

What do the screens show for `COc1cccc(CNC(=O)CC2C(=O)NCCN2Cc2ccoc2)c1OC` (stereo not drawn)?
Tb PYK inh: inactive; RE007 growth inh: inactive; Giardia FBPA inh: inactive; LmPK inhibitor: inactive; Sm TGR block: 20µM; NS1 inh: inactive

How did C=CCn1c(O)c(CN2CCN(Cc3ccccc3)CC2)c(C)c(C#N)c1=O do in these assays?
Tb PYK inh: inactive; RE007 growth inh: inactive; Giardia FBPA inh: inconclusive; LmPK inhibitor: inactive; Sm TGR block: 45µM; NS1 inh: inactive

What do the screens show for `COc1cccc(NC(=S)NCc2cccnc2)c1`?
Tb PYK inh: inactive; RE007 growth inh: inactive; Giardia FBPA inh: inactive; LmPK inhibitor: inactive; Sm TGR block: 45µM; NS1 inh: inactive

How did CCC(=O)Nc1cc(-c2cccc(C)c2)nn1-c1ccccc1 do in these assays?
Tb PYK inh: inactive; Sm TGR block: inactive

What do the screens show for `CCCCCOC(=O)c1ccc(OC(=O)c2sc3ncn(Cc4cccc(F)c4)c(=O)c3c2C)cc1`?
Tb PYK inh: inactive; Sm TGR block: inactive

How did CCC(=O)NCCC(c1ccco1)c1ccccc1OC (stereo not drawn) do in these assays?
Tb PYK inh: inactive; RE007 growth inh: inactive; Giardia FBPA inh: inactive; LmPK inhibitor: inactive; Sm TGR block: 25µM; NS1 inh: inconclusive

Results for COc1cccc(/C=C2\CCc3ccccc3C2=O)c1 ?
Tb PYK inh: inconclusive; Giardia FBPA inh: inactive; LmPK inhibitor: 16µM; Sm TGR block: inactive; NS1 inh: inactive

How did Cc1ccccc1Cc1c(C)nc2c(C(=O)NCc3ccco3)cnn2c1C do in these assays?
Tb PYK inh: inactive; RE007 growth inh: inactive; Giardia FBPA inh: inactive; LmPK inhibitor: inactive; Sm TGR block: 22µM; NS1 inh: inactive

Results for Cc1cccc(-n2c(-c3csc(C)c3)n[nH]c2=S)c1 ?
Tb PYK inh: inconclusive; RE007 growth inh: inactive; Giardia FBPA inh: inactive; LmPK inhibitor: 4.5µM; Sm TGR block: inactive; NS1 inh: inactive

How did Cc1ccc(C2=NCCn3nc4cc(C(F)(F)F)ccc4c32)cc1 do in these assays?
Tb PYK inh: inactive; RE007 growth inh: inactive; Sm TGR block: inactive

How did O=c1oc2cc(O)c(Cl)cc2c2ccccc12 do in these assays?
Tb PYK inh: inactive; RE007 growth inh: inactive; Giardia FBPA inh: inactive; LmPK inhibitor: inactive; Sm TGR block: inactive; NS1 inh: inactive

Results for CCC(C)Sc1oc(-c2ccco2)nc1S(=O)(=O)c1ccc(C)cc1 (stereo not drawn) ?
Tb PYK inh: inactive; Sm TGR block: inactive

Results for COc1ccccc1CNC(=O)c1ccc(-c2nc(CS(=O)c3ccc(C)cc3)c(C)o2)cc1 (stereo not drawn) ?
Tb PYK inh: inactive; Sm TGR block: 13µM

What do the screens show for `COc1ccc(N/C(=C(/C(Cl)=C(Cl)Cl)[N+](=O)[O-])n2nnc3ccccc32)cc1`?
Giardia FBPA inh: inconclusive; LmPK inhibitor: inactive; Sm TGR block: inconclusive; NS1 inh: inactive

How did Cc1ccc(NC(=O)C2=C(c3ccccc3)S(=O)(=O)CCS2(=O)=O)cc1 do in these assays?
Tb PYK inh: inactive; RE007 growth inh: inactive; Giardia FBPA inh: inactive; LmPK inhibitor: inactive; Sm TGR block: 0.32µM

How did O=C(CCl)Nc1cccc2ncccc12 do in these assays?
Tb PYK inh: inactive; RE007 growth inh: inactive; Giardia FBPA inh: inactive; LmPK inhibitor: inactive; Sm TGR block: 45µM; NS1 inh: inactive

How did S=c1[nH]nc(Cc2ccccc2)n1-c1cccc2ccccc12 do in these assays?
Tb PYK inh: 3.55µM; RE007 growth inh: inactive; Giardia FBPA inh: inactive; LmPK inhibitor: 10µM; Sm TGR block: inactive; NS1 inh: inactive

Results for Cc1ccc(Nc2c3c(nc4nncn24)CCC3)c(C)c1 ?
Tb PYK inh: inactive; Sm TGR block: inactive

Results for CCCOc1ccc(N)cc1N ?
Tb PYK inh: inactive; RE007 growth inh: inactive; Giardia FBPA inh: 0.4µM; LmPK inhibitor: inactive; Sm TGR block: 1.8µM; NS1 inh: inactive

What do the screens show for `COc1ccccc1C(=O)NC(=S)Nc1ccc(N2CCCC2)cc1`?
Tb PYK inh: inactive; RE007 growth inh: inactive; Giardia FBPA inh: inactive; LmPK inhibitor: inactive; Sm TGR block: inactive; NS1 inh: inactive

What do the screens show for `Cc1ccccc1N/C(=C(/C(Cl)=C(Cl)Cl)[N+](=O)[O-])n1nnc2ccccc21`?
Tb PYK inh: inactive; RE007 growth inh: inactive; Giardia FBPA inh: inconclusive; LmPK inhibitor: inactive; Sm TGR block: 14µM; NS1 inh: inactive

Results for COC(=O)N/N=C/c1cc(C)n(-c2ccc(F)cc2)c1C ?
Tb PYK inh: inactive; RE007 growth inh: inactive; Giardia FBPA inh: inactive; LmPK inhibitor: inactive; Sm TGR block: inactive

What do the screens show for `CCOc1cc(CN2CCSCC2)ccc1O`?
Tb PYK inh: inactive; RE007 growth inh: inactive; Giardia FBPA inh: inactive; LmPK inhibitor: inactive; Sm TGR block: 39.8µM; NS1 inh: inactive

How did CC1=C(c2ccc(C)c(C)c2)S(=O)(=O)N(Cc2ccc(C(=O)NCc3ccccc3F)cc2)C1=O do in these assays?
Tb PYK inh: inactive; Sm TGR block: inactive

What do the screens show for `CSC1=C(C#N)C(c2ccc(Cl)cc2)C2=C(CC(C)(C)CC2=O)N1` (stereo not drawn)?
Tb PYK inh: inactive; RE007 growth inh: inactive; Giardia FBPA inh: inactive; LmPK inhibitor: inactive; Sm TGR block: 28µM; NS1 inh: inactive

How did CC(C)NS(=O)(=O)c1ccc2nc(NC(=O)c3cncc(Br)c3)sc2c1 do in these assays?
Tb PYK inh: inactive; Sm TGR block: inactive

How did Cc1ccc(-c2nn[nH]n2)o1 do in these assays?
Tb PYK inh: inconclusive; RE007 growth inh: inactive; Giardia FBPA inh: inactive; LmPK inhibitor: inactive; Sm TGR block: 45µM; NS1 inh: inactive

How did CC1=CC(C)(C)N(C(=O)Nc2ccccc2)c2ccccc21 do in these assays?
Tb PYK inh: inactive; RE007 growth inh: inactive; Giardia FBPA inh: inactive; LmPK inhibitor: inactive; Sm TGR block: inconclusive

Results for Fc1ccc(-n2ncc3c(NC4CCCCCC4)ncnc32)cc1 ?
Tb PYK inh: inactive; Sm TGR block: inactive

How did Cc1onc(-c2ccccc2)c1-c1n[nH]c(=S)n1-c1ccc(C(=O)O)cc1 do in these assays?
Tb PYK inh: inconclusive; RE007 growth inh: inactive; Giardia FBPA inh: inactive; LmPK inhibitor: inconclusive; Sm TGR block: inactive; NS1 inh: inactive

Results for COc1ccc(-n2c(C)nc3cc(C(=O)NC4CCCC4)ccc32)cc1 ?
Tb PYK inh: inactive; Sm TGR block: inactive

Bioassay records from PubChem.
